From PubChem BioAssay
FEN1 inhibitor: human FEN1 inhibition | P39748 | hit rate 0.35% among 390,000 | Potency, µM (doses to about 114 µM), for inactives: at the highest dose activity change, negative = inhibition, actives largely listed as inhibitors | Recombinant FEN1 flap cleavage, fluorescence, 15 min | AID 588795; further: potency means the concentration at half of the fitted maximal effect; on the % scale 0 is the no-effect control and ±100 the full control effect; nearly all actives have a fitted effect of over 65% in size
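FEN1 at 10 nM preincubated with compounds 15 min at room temperature, then flap DNA substrate added at 50 nM final. Signal read at 0 and 15 min; concentration-response fitted with four-parameter Hill equation.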
WRN helicase inh: blocks human WRN helicase; WRN helicase unwinding, fluorescent forked duplex, kinetic; Potency, µM (top dose mostly 114 µM), inactives show at the top dose activity change, negative = inhibition, most hits filed as inhibitors; hit rate 0.46% among 360,000; AID 651768; further: potency means the concentration at half of the fitted maximal effect; on the % scale 0 is the no-effect control and ±100 the full control effect; nearly all actives have a fitted effect of over 55% in size
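Kinetic red-fluorescence monitoring (525/598 nm) tracks WRN helicase activity after 100 nM fluorophore-quencher forked duplex and 2 mM ATP are added to 20 nM enzyme pretreated 15 min at room temperature with compound.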
Pol eta inh-1: DNA polymerase eta (human) inhibition; Potency, µM (series often up to 114 µM), for inactives: at the highest dose activity change, negative = inhibition, most hits filed as inhibitors; hit rate 1.2% among 390,000; Q9Y253; AID 588591; recombinant Pol eta, fluorescent DNA replication assay; further: potency means the concentration at half of the fitted maximal effect; on the % scale 0 is the no-effect control and ±100 the full control effect
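Pol eta at 10 nM preincubated with compounds 15 min at room temperature; reaction started with fluorescent substrate (50 nM final) and read kinetically at 0 and 10 min.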
Pol beta inh: DNA polymerase beta (human) inhibition | P06746 | Potency, µM (top dose mostly 114 µM), for inactives: at the top dose activity change, negative = inhibition, actives largely listed as inhibitors | AID 485314 | hit rate 1.3% among 340,000 | Pol beta primer extension/strand displacement, fluorescence kinetic; further: potency means the concentration at half of the fitted maximal effect; on the % scale 0 is the no-effect control and ±100 the full control effect
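Human Pol beta at 10 nM; strand-displacement substrate 50 nM final. Compound exposure 15 min at room temperature before start, reaction 10 min at room temperature.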
Pol kappa inh-1: blocks human DNA polymerase kappa activity. Q9UBT6. purified Pol kappa, fluorescent DNA synthesis assay, 10 min. Potency, µM (highest dose often 107 µM), inactives show at the highest dose activity, negative = inhibition, most hits filed as inhibitors. hit rate 0.53% among 400,000; further: potency means the concentration at half of the fitted maximal effect; on the % scale 0 is the no-effect control and ±100 the full control effect
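Fluorescent qHTS in 1536-well format: enzyme (10 nM) and compound sat 15 min at room temperature before 50 nM substrate (final) was added. Signal taken at 0 and 10 min; no-enzyme buffer wells were negative controls.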
Pol iota inh: inhibitors of human DNA polymerase iota; Potency, µM (series often up to 115 µM), for inactives: at the highest dose activity, negative = inhibition, most hits filed as inhibitors; hit rate 1% among 390,000; Pol iota fluorescent replication assay, 10 min; further: potency means the concentration at half of the fitted maximal effect
Target sequence (Q9UNA4 whole entry, looked up): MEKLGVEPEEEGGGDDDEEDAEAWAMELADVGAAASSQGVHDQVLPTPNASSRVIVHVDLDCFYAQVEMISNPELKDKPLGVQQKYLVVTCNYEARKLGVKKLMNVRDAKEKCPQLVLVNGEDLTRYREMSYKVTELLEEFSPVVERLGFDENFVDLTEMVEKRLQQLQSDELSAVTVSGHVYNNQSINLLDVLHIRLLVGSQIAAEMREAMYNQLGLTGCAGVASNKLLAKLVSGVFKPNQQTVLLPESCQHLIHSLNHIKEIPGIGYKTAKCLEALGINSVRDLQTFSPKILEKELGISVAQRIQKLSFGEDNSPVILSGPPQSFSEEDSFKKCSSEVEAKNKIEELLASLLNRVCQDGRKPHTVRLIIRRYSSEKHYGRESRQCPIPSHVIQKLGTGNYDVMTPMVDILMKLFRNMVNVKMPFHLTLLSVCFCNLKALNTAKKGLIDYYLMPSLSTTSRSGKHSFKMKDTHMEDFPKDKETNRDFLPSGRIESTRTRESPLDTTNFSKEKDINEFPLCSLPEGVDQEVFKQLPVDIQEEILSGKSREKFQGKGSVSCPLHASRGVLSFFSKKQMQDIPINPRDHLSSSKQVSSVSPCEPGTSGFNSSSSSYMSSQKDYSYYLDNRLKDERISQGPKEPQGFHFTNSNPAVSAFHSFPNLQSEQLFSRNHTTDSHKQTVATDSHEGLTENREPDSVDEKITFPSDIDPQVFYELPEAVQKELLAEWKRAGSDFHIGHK
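Fluorescent replication assay read twice, at 0 min and 10 min after adding 50 nM (final) substrate. Enzyme (10 nM) and compounds were first incubated 15 min at room temperature; enzyme-free buffer wells were negative controls.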
GALK confirm: confirmation of human galactokinase (GALK) inhibitors; shares compounds with Pol eta inh-1; purified GALK, Kinase-Glo ATP depletion luminescence; Potency, µM (series often up to 115 µM), inactives show at the top dose activity, negative = inhibition, usual class: inhibitors; hit rate 70% among 150; AID 2015
GALK redox cs: counter-screen for GALK inhibitors: redox cycling H2O2 generation; shares compounds with Pol eta inh-1; Phenol red-HRP H2O2 redox cycling, absorbance 600 nm; Potency, µM (doses to about 115 µM), without a hit: at the top dose activity change, negative = H2O2 signal, usual class: inhibitors; hit rate 40% among 150; AID 2035
HEK293 viability: reduces HEK-293 cell viability in GALK counter-screen; shares compounds with Pol eta inh-1; HEK-293 viability, ATP luminescence (CellTiter-Glo), 24/48 h; Potency, µM (doses to about 46.1 µM), inactives show top-dose activity change, negative = cytotoxicity, usual class: inhibitors; hit rate 10% among 170; AID 2547; further: potency means the concentration at half of the fitted maximal effect; on the % scale 0 is the no-effect control and ±100 the full control effect
Pol kappa inh-2: confirmation of human DNA polymerase kappa inhibitors; shares compounds with Pol eta inh-1; purified Pol-kappa, fluorescent strand-displacement substrate; Potency, µM, most hits filed as inhibitors; hit rate 76% among 920; AID 720501; further: potency means the concentration at half of the fitted maximal effect
Pol eta inh-2: Pol eta (human) inhibition, cherry-pick confirmation | Pol eta primer extension, TAMRA/BHQ fluorescence, 10 min | Potency, µM, most hits filed as inhibitors | hit rate 64% among 2,600 | shares compounds with Pol eta inh-1; further: potency means the concentration at half of the fitted maximal effect
Active calls of the source: *; ? = inconclusive; . = no result shown; ! = not confirmed by another sample; [ ] = dose if it differs, or a comment. Most compounds without a hit are left out; they make up all but 2.4% or so of the library. The call rests on the fitted dose curve; in most records, active means well fitted curve in the direction sought with a large enough effect; inconclusive means small, poorly fitted or top-dose-only effect, or another doubt; inactive means no such curve, though single readings can be large; an effect the other way counts as inactive or inconclusive.

SMILES	FEN1 inhibitor	WRN helicase inh	Pol eta inh-1	Pol beta inh	Pol kappa inh-1	Pol iota inh	Pol eta inh-2	others
O=C1NC(=S)NC(=O)C12C(c1ccccc1)NC(=S)NC2c1ccccc1 (centres undefined)	15%	-26%	50µM*	1%	-6%	20µM*	?
CCn1nc(-c2ccccc2)nc2c(=O)n(C)c(=O)nc1-2	-12%	-18%	0.79µM*	?	-8%	-103%	.	GALK confirm=0.6µM*;GALK redox cs=0.67µM*;HEK293 viability=?
CCCCNC(=O)c1c(N)n(CCCOC)c2nc3ccccc3nc12	?	-8%	-7%	18%	-18%	2.5µM*	.
CC(C)c1ccc(Cc2cn3cc(-c4cc5ccccc5oc4=O)nc3s2)cc1	12%	.	-16%	-1%	5%	49%	.
COC1=CC(=O)O[C@H](/C=C/c2ccc3c(c2)OCO3)C1	.	.	.	.	13%[60.1 µM]	.	.
Cc1ccccc1N1C(=O)/C(=C/c2ccco2)C(=O)NC1=S	.	.	.	0.32µM*	.	.	.	GALK confirm=?;GALK redox cs=-26%;HEK293 viability=-1%
Cc1cc2c(C(C)C)c(O)c(O)c(C=O)c2c(O)c1-c1c(C)cc2c(C(C)C)c(O)c(O)c(C=O)c2c1O	2.5µM*	.	.	0.56µM*	11µM*	2.5µM*	.	GALK confirm=24µM*;GALK redox cs=-9%;HEK293 viability=6%
O=C1NC(=S)NC(=O)C12C(c1ccc(F)cc1)NC(=S)NC2c1ccc(F)cc1 (centres undefined)	-13%	-25%[57.1 µM]	40µM*	9%	0%	-17%	?
CCN(CC)CCCCN1c2ccccc2Oc2ccc(Cl)cc21	.	.	.	.	10%[60.1 µM]	.	.
C=CCN1C(=O)NC(=O)/C(=C/c2cccn2C)C1=O	-3%	-18%	0%	2%	-9%	?	.
O=[N+]([O-])C(Br)(CO)CO	.	.	.	.	1%[60.1 µM]	.	.
O=C1NC(=O)N(c2ccccc2)C(=O)/C1=C/C=C/c1ccco1	?	?	13µM*	?	40µM*	?	38*
Cc1ccc(NC(=O)Nc2ccc3nc(N4CCN(C)CC4)cc(C)c3c2)cc1F	15%	.	-13%	0%	-14%	?	.
CCCCC(C)C(OC(=O)CC(CC(=O)O)C(=O)O)C(CC(C)CC(O)CCCCC(O)CC(O)C(C)N)OC(=O)CC(CC(=O)O)C(=O)O (centres undefined)	-2%	-1%[57.1 µM]	?	?	79µM*	19%	76*
O=C1NC(=O)N(Cc2ccccc2Cl)C(=O)/C1=C/N1CCOCC1	-19%	-8%	-6%	-19%	0%	10%	.
Cc1cc(N2CCCCC2)nc2ccc(NC(=O)/C=C/c3ccc(OC(C)C)cc3)cc12	-18%	.	-16%	30%	-2%	12%	.
Cc1cc(C)cc(N2C(=O)NC(=O)/C(=C\C=C\c3ccco3)C2=O)c1	-13%	50µM*	18µM*	28µM*	40µM*	22µM*	30*	Pol kappa inh-2=19*
CCOc1ccc(N2C(=O)/C(=C/c3ccc(C)o3)C(=O)NC2=S)cc1	22µM*	45µM*	4µM*	28µM*	28µM*	8.9µM*	30*
COc1cc(CC(=O)OCC2=C[C@H]3[C@@H]4C(C)(C)[C@]4(OC(C)=O)[C@H](OC(=O)Cc4ccccc4)[C@@H](C)[C@]3(O)[C@@H]3C=C(C)C(=O)[C@@]3(O)C2)ccc1O	.	.	.	.	-20%[60.1 µM]	.	.
O=C(O)c1ccccc1NS(=O)(=O)c1cccc(N=Nc2c(O)[nH]c(=S)[nH]c2=O)c1	-10%	-32%	-11%	.	-18%	?	.
NCC(=O)c1cccc([N+](=O)[O-])c1	14%	.	.	.	6%	34%	.
CSCC[C@H](NC(=O)[C@H](CC(C)C)NC(=O)[C@@H](Cc1cnc[nH]1)NC(=O)[C@H](Cc1ccccc1)NC(=O)[C@@H](Cc1ccccc1)NC(=O)[C@@H](N)Cc1ccc(O)cc1)C(N)=O	.	.	.	.	15%[60.1 µM]	.	.
C=CCN1C(=O)NC(=O)C(Cc2ccc(OC)c(OC)c2)C1=O (centres undefined)	-11%	?	8.9µM*	-3%	?	?	30*
CCN1C[C@]2(C)CC[C@H](O)[C@@]34[C@@H]5C[C@@H]6[C@@H](OC)C[C@@](O)(C5[C@H]6O)[C@@H](C[C@@H]23)[C@@H]14	.	.	-6%[57.1 µM]	17%[57.1 µM]	.	4%[58.9 µM]	.
Cc1cc(/C=C2\C(=O)NC(=O)N(c3ccc(F)cc3)C2=O)c(C)n1-c1cccc(C(=O)O)c1	-6%	-11%[11.6 µM]	22µM*	28µM*	?	22µM*	?	Pol kappa inh-2=38*
SMILES	FEN1 inhibitor	WRN helicase inh	Pol eta inh-1	Pol beta inh	Pol kappa inh-1	Pol iota inh	Pol eta inh-2	others
Cc1ccc(OCCn2cccc2/C=C2/C(=O)NC(=O)N(Cc3ccco3)C2=O)cc1	?	?	20µM*	-14%	28µM*	8.9µM*	67*
N=C1/C(=C\c2ccc(OC(=O)c3ccccc3Cl)cc2)C(=O)N=C2SC(N3CCOCC3)=NN12	?	?	22µM*	40µM*	?	-81%	38*
O=C(O)CC1OCC=C2CN3CCC45C6=CC(=O)C(=O)C([N+](=O)[O-])=C6NC4C1C2CC35 (centres undefined)	-67%	-30%	5µM*	?	40µM*	1.8µM*!	.	GALK confirm=11µM*;GALK redox cs=5.3µM*;HEK293 viability=-1%
CC[C@H](C)[C@H](NC(=O)[C@H](CO)NC(=O)[C@H](CC(N)=O)NC(=O)[C@H](CC(C)C)NC(=O)[C@H](Cc1ccc(O)cc1)NC(=O)[C@H](CCCCN)NC(=O)[C@H](CCCCN)NC(=O)[C@@H](NC(=O)[C@H](C)NC(=O)[C@H](CCSC)NC(=O)[C@H](CCC(N)=O)NC(=O)[C@H](CCCCN)NC(=O)[C@H](CCCNC(=N)N)NC(=O)[C@H](CC(C)C)NC(=O)[C@H](CCCNC(=N)N)NC(=O)[C@@H](NC(=O)[C@H](Cc1ccc(O)cc1)NC(=O)[C@H](CC(N)=O)NC(=O)[C@H](CC(=O)O)NC(=O)[C@@H](NC(=O)[C@H](Cc1ccccc1)NC(=O)[C@@H](NC(=O)[C@H](C)NC(=O)[C@H](CC(=O)O)NC(=O)[C@H](CO)NC(=O)[C@@H](N)Cc1cnc[nH]1)C(C)C)[C@@H](C)O)[C@@H](C)O)C(C)C)C(=O)N[C@@H](CC(C)C)C(=O)N[C@@H](CC(N)=O)C(N)=O	.	.	.	.	18%[60.1 µM]	.	.
Cc1ccc2c(c1Cl)NC(C(=O)O)C1CC(Sc3ccccc3[N+](=O)[O-])C(Cl)C21 (centres undefined)	?	-9%[11.6 µM]	45µM*	?	?	?	?
O=C(c1cncc(Br)c1)N1CCN(S(=O)(=O)c2ccc3ccccc3c2)CC1	-12%	-11%	-11%	.	-6%	49%	.
